Giardia killer – Giardia lamblia killing | Giardia lamblia trophozoite viability | AID 540267 | hit rate 0.15% among 340,000 | activity change, % at 7.66 µM, hits read low; in the data active means activity change below about -80%; inconclusive means between about -30% and that limit;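 further: parasites exposed to compound for two days anaerobically before the ATP read; on the % scale 0 is the no-effect control and ±100 the full control effect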
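Trophozoites 100 cells/well + cpd; 48 hrs, 37 deg C, anaerobic. ATPLite 1-Step added, 15-30 min RT, luminescence read (ATP-based viability).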
HepG2 tox – HepG2 cytotoxicity, counter-screen for TGF-b inhibitors. HepG2 CAGA-GFP viability, ATP luminescence, 18 h. Potency, µM (titrated, usually from 46.1 µM), without a hit: top-dose activity change, negative = cytotoxicity, usual class: cytotoxic. hit rate 0.76% among 410,000. AID 588856; further: potency means the concentration at half of the fitted maximal effect
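HepG2 CAGA-GFP cells (1000/well, DMEM with 1% FBS) received compound, then TGF-beta at 500 pg/mL final, and were incubated 18 hours at 37 degrees C. Viability was read by CellTiter-Glo luminescence. Media-only wells were set as complete cell-killing and DMSO as no toxicity.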
TGFb inhibitor – inhibitors of TGF-b signaling; HepG2 CAGA-GFP TGF-b/SMAD3 reporter, GFP fluorescence, 18 h; TGF-beta stimulated, 500 pg/mL final; Potency, µM (highest dose often 46.1 µM), for the others: at the top dose activity, negative = inhibition, actives largely listed as inhibitors; hit rate 1.2% among 410,000; AID 588855; further: potency means the concentration at half of the fitted maximal effect; on the % scale 0 is the no-effect control and ±100 the full control effect; nearly all actives have a fitted effect of over 65% in size
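HEPG2 CAGA-GFP reporter cells (1000/well, DMEM with 1% FBS) received compounds, then recombinant TGF-beta at 500 pg/mL final for 18 hours at 37 degrees C. Per-cell GFP summed per well was normalised to unstimulated and stimulated DMSO controls before curve fitting.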
ATXN2 expr inh – reduces ATXN2 reporter expression in HEK-293 cells | Potency, µM (titrated, usually from 57 µM), inactives show at the highest dose activity change, negative = inhibition, actives largely listed as inhibitors | HEK-293 ATXN2-luciferase reporter, luminescence, 24 h | AID 1745845 | hit rate 0.72% among 360,000; further: potency means the concentration at half of the fitted maximal effect; on the % scale 0 is the no-effect control and ±100 the full control effect; nearly all actives have a fitted effect of over 55% in size
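ATXN2-luciferase reporter cells (luciferase flanked by upstream and downstream ATXN2 gene portions) were treated 24 h at 37 °C with compounds at up to 57 uM. SteadyGlo luminescence gave expression; GF-AFC fluorescence gave viability.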
uPA surface inh – cell surface uPA generation inhibition; cell surface uPA generation assay, qHTS; hit rate 0.31% among 330,000; AID 540303; Potency, µM (titrated, usually from 38.3 µM), for inactives: at the top dose activity change, negative = inhibition, most hits filed as inhibitors; active means well fitted inhibition curve with a large enough effect; inconclusive means small, poorly fitted or top-dose-only effect; inactive means no such curve, though single readings can be large or run the other way; tested in mouse RAW 264.7 cells; further: potency means the concentration at half of the fitted maximal effect; on the % scale 0 is the no-effect control and ±100 the full control effect; nearly all actives have a fitted effect of over 55% in size
ATXN viability – viability counter-screen for ATXN expression inhibitors; S2 cells (HEK-293 line with an ATXN2-luciferase reporter) viability, CellTiter-Fluor protease fluorescence, 24 h; Potency, µM (top dose mostly 56.7 µM), most hits filed as cytotoxic; hit rate 0.49% among 400,000; AID 651635; further: potency means the concentration at half of the fitted maximal effect; nearly all actives have a fitted effect of over 40% in size
Starred values were filed as active, the others as inactive; i = inactive; ? = inconclusive; / = not tested or not shown. Rows were chosen to be rich in hits. Some 2.6% of all compounds tested hit in one or more screens of this group. Unless noted, the call rests on the fitted dose curve; in most records, active means well fitted curve in the direction sought with a large enough effect; inconclusive means small, poorly fitted or top-dose-only effect, or another doubt; inactive means no such curve, though single readings can be large; an effect the other way counts as inactive or inconclusive.

SMILES	Giardia killer	HepG2 tox	TGFb inhibitor	ATXN2 expr inh	uPA surface inh	ATXN viability
CCOc1ccc2nc3ccc4[nH]onc4c3c2c1	6	-39%	-4%	-17%	-2%	/
Cc1ccc(C(=O)Nc2cccc(C(=O)O)c2)cc1S(=O)(=O)N1CCOCC1	-22	-10%	-15%	?	-9%	i
Cc1nnc(N2CCCC(C(=O)NCc3ccc(OC(C)C)cc3)C2)c2nn(-c3ccccc3)c(C)c12 (stereo not given)	-6	-25%	-28%	?	-25%	16µM*
COc1ccc(-c2cc(C(F)(F)F)nc(NC3CCCC3)n2)cc1OC	11	22µM*	-2%	1%	-2%	i
CC(=O)Oc1ccc(N(C(C)=O)S(=O)(=O)c2ccc(C)cc2C)c2ccccc12	5	-95%	?	?	10µM*	?
O=C(Nc1nc(-c2ccccn2)cs1)c1ccc(-c2ccccc2F)o1	0	-89%	14µM*	?	-28%	?
CC(C)c1c(C(=O)N2CCN(CCO)CC2)cnn1-c1nccc(-c2cccs2)n1	/	/	/	/	/	i
CC(CN1CCc2nnc(CNC(=O)c3cccc(F)c3)n2CC1)c1ccccc1 (stereo not given)	/	/	/	/	/	i
O=[N+]([O-])c1ccc(/C=N/NC(=S)Nc2ccccc2F)o1	-16	27%	5%	-14%	3%	i
OC(c1cccc(Cl)c1)c1nc(-c2ccc(Cl)cc2)cs1 (stereo not given)	/	13µM*	13µM*	-25%	/	i
CCC(C)c1ccc(C(C)NC(=S)NCc2ccc(F)cc2)cc1 (stereo not given)	-9	-23%	18µM*	?	-13%	i
COc1cccc(CNC(=O)c2cc3c(C)nc4ccccc4c3o2)c1	7	-19%	?	-31%	?	?
CCOc1ccccc1C(=O)Nc1ccc2nc(N3CCN(c4ncccn4)CC3)cc(C)c2c1	?	-25%	0%	14µM*	0%	?
COc1cccc(CCNc2ncnc3sc(C(=O)N4CCOCC4)c(C)c23)c1	/	/	/	/	/	i
COc1ccccc1NC(=O)c1cc2c(CO)cnc(C)c2oc1=Nc1cccc(C(N)=O)c1	-13	-14%	-13%	/	-5%	14µM*
CCOC(=O)C1(Cc2ccc(OC)cc2)CCN(C(=O)c2ccc3[nH]ccc3c2)CC1	-2	-26%	?	/	11µM*	i
Cc1ccc2c(c1C)-c1c(ccc(C)c1C)C(=O)C2=O	-8	4µM*	2.5µM*	?	-8%	?
CCc1nc2ccc(C(=O)N3CCN(S(=O)(=O)CC)CC3)cn2c1N(CCC(C)C)CCN(C)C	/	-20%	4%	-1%	/	i
Oc1cc2c(cc1C(c1ccc(Br)cc1)N1CCCC1)OCO2 (stereo not given)	-17	14µM*	?	-36%	4%	i
COc1ccc(CN2CCc3nnc(CCc4ccccc4)n3CC2)c(OC)c1C	/	/	/	/	/	i
CCSc1nnc(-c2c[nH]c3ccccc23)o1	-3	4%	7%	69%	-1%	?
Cc1cc(C)cc(NS(=O)(=O)c2ccc3[nH]cc(C(=O)NCc4ccccc4Cl)c(=O)c3c2)c1	/	-36%	13µM*	-37%	/	?
CN(C)c1ccc(/C=C/N2C=CCc3c2ccc2ccccc32)cc1	/	-85%	7.1µM*	/	/	/
COc1ccccc1CN1CCCC(n2cc(C(=O)N3CCCC3)nn2)C1 (stereo not given)	/	/	/	/	/	i
CC(=NNc1nc2ccccc2s1)c1ncccn1	10	-36%	0.79µM*	?	-3%	1.4µM*
SMILES	Giardia killer	HepG2 tox	TGFb inhibitor	ATXN2 expr inh	uPA surface inh	ATXN viability
COc1cc2c(cc1NC(=O)c1ccccc1-c1ccccc1C(=O)O)-c1ccccc1C2	/	-15%	-4%	/	/	i
COc1cccc(Nc2nc(C(N)CC(C)C)cs2)n1 (stereo not given)	/	-103%	11µM*	-2%	/	?
COCCCn1[nH]c2c3c(ccc2c1=O)C(=O)c1ccccc1C3=O	-93*	-93%	?	-15%	-11%	i
COc1ccc(-n2ncc3c(N4CCCCC4)ncnc32)cc1	-82*	-46%	0%	?	1.3µM*	i
CCc1nnc(N/N=C/c2c(Cl)cccc2Cl)n1N	-10	-100%	?	-12%	-8%	i
COc1ccc(Cl)cc1NC(=O)Cn1nc(C(F)(F)F)c2c1CCCC2	/	-30%	13µM*	-30%	/	?
O=C(Nc1ccc2c(c1)OCCO2)c1cc(F)c(F)cc1Cl	-11	-43%	-27%	12%	?	?
O=[N+]([O-])c1c(Nc2ccc(O)cc2)cc(N2CCOCC2)c2nonc12	-22	-1%	29%	/	-23%	?
COc1ccccc1CNc1nc(NCCNC(C)=O)c2sccc2n1	/	-13%	33%	0%	/	i
COc1ccc(OC)c(NC(=O)c2c(NCc3cccs3)sc3c2CCCC3)c1	-2	-30%	16µM*	/	/	/
COc1cc(C2Nc3ccccc3C(=O)N2Cc2ccco2)ccc1O (stereo not given)	7	26%	9%	/	/	/
Cc1ccc(-c2c3c(=O)n(C)c(=O)n(C)c3c3n2-c2ccccc2NC3c2ccc(C)cc2O)cc1 (stereo not given)	/	-97%	6.3µM*	?	/	?
CCN(CC)CCNC(=O)c1cc2c(-c3ccc(Cl)cc3)nn(C)c2s1	16	-65%	11µM*	28µM*	?	/
Cc1[nH]c2ccccc2c1/C=C/C(=O)c1ccncc1	0	-18%	13%	-19%	6%	/
CCCCC(=O)Nc1nc(C)c(-c2csc(Nc3ccccc3OC)n2)s1	5	-1%	-4%	-6%	?	i
COc1cccc(NCc2nnc(SC(C(=O)N(C)C)c3ccccc3)n2C2CCCCC2)c1 (stereo not given)	/	2%	0%	/	/	/
COc1cc(-c2nnc(NC(=O)CCS(=O)(=O)c3ccccc3)o2)cc(OC)c1OC	5	-40%	11µM*	57%	6%	?
COc1ccc(S(=O)(=O)Nc2cc(SCC(=O)O)c(O)c3ccccc23)cc1	-8	-107%	11µM*	/	11µM*	?
COc1ccc(S(=O)(=O)N2CCN(c3nc(-c4cccs4)nc4ccccc34)CC2)cc1	6	9%	?	/	/	/
Cc1cc(O)c(C(C)C)cc1NC(=S)Nc1cc(C(C)C)c(O)cc1C	19	4%	10µM*	?	9%	?
C[N+]1(CC(=O)c2ccc(O)c(O)c2)CCOCC1	/	-11%	3%	/	/	/
Clc1ccc(Cl)c(OCCCCNCc2ccccc2)c1	7	16µM*	?	-13%	-5%	i
